Unmarked numbers belong to inactive results.

The subject of the first assay is Pectobacterium parmentieri SCC3193. Nature of the assay: DuctApe activity index (growth/respiration on compound as sole nutrient source, blank-subtracted) (activity index (0-3)); higher = stronger utilization of the compound, active = 3 or more. The following applies: nutrient role (plate category): carbon. As for the experimental part: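 Biolog Phenotype Microarray plates PM1, PM2A (carbon), PM3 (nitrogen) and PM4 (phosphorus/sulfur) inoculated with P. parmentieri SCC3193 in M9-C minimal salts medium with Biolog dye A, and read in the OmniLog for 46 h. Each well was tested in triplicate and the experiment was run twice. DuctApe computed a blank-subtracted activity index (AV, 0-3) from the mean curves; growth is positive at AV >= 3 and negative at AV <= 2.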
Turning to `O=C(O)[C@H](O)[C@@H](O)C(=O)O` [L-Tartaric acid], the DuctApe activity index is 0.

For `OC[C@H]1O[C@@H]2O[C@H]3[C@H](O)[C@@H](O)[C@@H](O[C@H]4[C@H](O)[C@@H](O)[C@@H](O[C@H]5[C@H](O)[C@@H](O)[C@@H](O[C@H]6[C@H](O)[C@@H](O)[C@@H](O[C@H]7[C@H](O)[C@@H](O)[C@@H](O[C@H]8[C@H](O)[C@@H](O)[C@@H](O[C@H]1[C@H](O)[C@H]2O)O[C@@H]8CO)O[C@@H]7CO)O[C@@H]6CO)O[C@@H]5CO)O[C@@H]4CO)O[C@@H]3CO` [b-Cyclodextrin], the DuctApe activity index was 0.

As to `OC[C@H]1O[C@@H]2O[C@H]3[C@H](O)[C@@H](O)[C@@H](O[C@H]4[C@H](O)[C@@H](O)[C@@H](O[C@H]5[C@H](O)[C@@H](O)[C@@H](O[C@H]6[C@H](O)[C@@H](O)[C@@H](O[C@H]7[C@H](O)[C@@H](O)[C@@H](O[C@H]8[C@H](O)[C@@H](O)[C@@H](O[C@H]9[C@H](O)[C@@H](O)[C@@H](O[C@H]1[C@H](O)[C@H]2O)O[C@@H]9CO)O[C@@H]8CO)O[C@@H]7CO)O[C@@H]6CO)O[C@@H]5CO)O[C@@H]4CO)O[C@@H]3CO` [g-Cyclodextrin], the DuctApe activity index was 0.

As to `OC[C@@H](O)[C@@H](O)CO` [i-Erythritol], the DuctApe activity index is 0.

With `O=C(O)CCC(=O)O` [Succinic acid], the DuctApe activity index was 3 (active).

As to `C=C(CC(=O)O)C(=O)O` [Itaconic acid], the DuctApe activity index was 0.

`O[C@@H]1[C@@H](O)[C@@H](O)CO[C@H]1O` [L-Arabinose]: the DuctApe activity index was 3 (active).

With `COC(=O)[C@@H](C)O` [D-Lactic acid Methyl Ester], the DuctApe activity index is 1.

Turning to `NCCO` [2-Aminoethanol], the DuctApe activity index was 0.

`OC[C@H]1O[C@@H](O[C@@H]2[C@@H](CO)OC(O)(CO)[C@H]2O)[C@H](O)[C@@H](O)[C@H]1O` (mixture of isomers) [Lactulose]: the DuctApe activity index is 3 (active).

Still in this assay, the particulars now being: nutrient role (plate category): nitrogen.
With `Nc1cc[nH]c(=O)n1` [Cytosine], the DuctApe activity index is 0.

Turning to `NC(N)=O`, the DuctApe activity index was 0.

For the compound `N` [Ammonia], the DuctApe activity index is 0.

The assay is the same for the next values; noted with them: nutrient role (plate category): phosphate & sulphur.
For `CC(=O)N[C@@H](CS)C(=O)O` [N-Acetyl-L-Cysteine], the DuctApe activity index was 1.

Consider `C[C@@H](OP(=O)(O)O)[C@H](N)C(=O)O` [O-Phospho-L-Threonine], for which the DuctApe activity index was 2.

Consider `O=P(O)(O)O[C@H]1[C@H](OP(=O)(O)O)[C@@H](OP(=O)(O)O)[C@H](OP(=O)(O)O)[C@@H](OP(=O)(O)O)[C@H]1OP(=O)(O)O` [Inositol Hexaphosphate], for which the DuctApe activity index was 0.

Regarding `O=S(=O)(O)O` [Sulfate], the DuctApe activity index was 1.

Take `N[C@@H](CS(=O)O)C(=O)O` [L-Cysteine Sulfinic acid]: the DuctApe activity index is 0.

Turning to `O=P(O)(O)OP(=O)(O)O` [Pyrophosphate], the DuctApe activity index is 1.

As for `Nc1ccn([C@@H]2O[C@H](CO)[C@@H](O)[C@H]2OP(=O)(O)O)c(=O)n1` [Cytidine 2`-Monophosphate], the DuctApe activity index was 3 (active).

On to `O=S1(=O)CCCC1` [Tetramethylene Sulfone], for which the DuctApe activity index was 0.

Take `C[N+](C)(C)CCOP(=O)(O)O` [Phosphoryl Choline]: the DuctApe activity index was 1.

On to `O=c1ccn([C@@H]2O[C@H](CO)[C@@H](O)[C@H]2OP(=O)(O)O)c(=O)[nH]1` [Uridine 2`-Monophosphate], for which the DuctApe activity index was 2.

Turning to `O=P(O)(O)O` [Phosphate], the DuctApe activity index was 1.

The values are drawn from the supplement of paper PMC6518042.
